Experimental data reported in PubChem BioAssay (EPA / NIEHS).
Calls of active or inactive are those of the source. Rule for the calls: active = hit-call score of the fitted dose curve at least 0.9, where 1 is the maximum; inactive = score below 0.9.

Each compound was assayed on solute carrier (SLC10A1), SLC10A1 (gene 6554) (assay: LTEA_HepaRG_SLC10A1: Life Technologies and Expression Analysis (LTEA) Assay for solute carrier (SLC10A1) using HepaRG (AID 2283657)). Details: mRNA level, 48 h; actives raise or lower the signal.
Protocol: LTEA_HepaRG is a cell based, multiplexed-readout assay that uses HepaRG, a human liver cell line, with measurements taken at 48 hours after chemical dosing on a 96-well plate.LTEA_HepaRG_SLC10A1 is one of 102 assay component(s) measured in the LTEA HepaRG cell culture assay. It is a marker of NR mediated transport.Data from the assay component LTEA_HepaRG_SLC10A1 was analyzed into 1 endpoint. This assay endpoint, LTEA_HepaRG_SLC10A1, was analyzed with bidirectional fitting relative to DMSO as the negative control and baseline of activity. Using a type of inducible reporter, measures of mRNA induction for gain or loss-of-signal activity can be used to understand regulation of transcription factor activity. To generalize the intended target to other relatable targets, this assay endpoint is annotated to the transporter intended target family, where the subfamily is sodium/bile acid cotransporter.
A total of 1060 chemcials from the ToxCast library were tested in eight-point concentration-response experiments. Cell culture and cytotoxicity assays were conducted at Thermo Fisher Scientific's Custom Services facility (Madison, WI). A single lot of human HepaRG cells (Thermo Fisher Scientific, Frederick, MD) was used for the cell culture experiments. 96-well format collagen type I coated plates of human HepaRG cells were prepared using established methods. Briefly, cryopreserved HepaRG cells were thawed, plated at a density of approximately 100,000 cells/well in HepaRG Thaw, Plate, and General Purpose media (HPRG770, Thermo Fisher Scientific), and incubated for 48 hours. 0.5% DMSO was selected as vehicle control to balance the requisite need of DMSO in HepaRG cultures to maintain differentiation (for example, baseline metabolism, proportions of hepatocytes vs. cholangiocytes), while enabling further hepatic receptor pathway activation (for example, PXR and CAR) in response to chemical exposure. 48 hours after plating, the culture medium was replaced with HepaRG Serum-Free Incudtion Media. Cells were exposed to each test chemical in duplicate and maintained in CO2 incubators for another 48 hours. Chemical plates were thawed to room temperature and 200x concentrations of treatment groups were prepared. 8-point conentration-reponse curves were made with the highest exposure at 100 uM, followed by half-log dilutions, all in 0.5% DMSO. Each test plate contained variouse controls, induction positive controls (1mM phenobarbital), cytotoxicity positive controls ([…] aflatoxin B1), vehicle controls (0.5% DMSO), and total lysis controls (0.5% DMSO). Cell morphology images were taken using an Essen IncuCyte FLR automated microscope, with six 96-well plates imaged in about 24 minutes. Images were captured and exported and JPEG files. Spent culture media was transfered to black-well plates for the LDH assay, and remaining media was sorted at -80 C for later use. Cells were treated with RLT buffer and frozen until shipped for gene expression analysis. Total RNA was isolated from the cell suspension in 75 uL of Buffer RLT (Qiagen, Germantown, MD 20874) by Quintiles/Expression Analysis (Durham, NC) using a custom isolation procedure. Total RNA from each plate well was transferred to a preamplification plate. Fluidigm's 96.96 Dynamic ArrayTM (Fluidigm, Amsterdam, the Netherlands) technology was used for gene expression analyses by quantitative reverse transcription polymerase chain reaction (qRT-PCR, performed by Quintiles/Expression Analysis, Durham, NC)89. Standard TaqManTM Assays (Applied Biosystems/ThermoFisher Scientific, Foster City, CA) were used to assess the expression of 93 genes selected based on their selectivity and sensitivity to important hepatic receptors known to be modulated by environmental chemicals; importance in human hepatocyte functionality; and hepatotoxicity. […]

| SMILES | outcome | AC50 |
| --- | --- | --- |
| CCCCN(CC)c1c([N+](=O)[O-])cc(C(F)(F)F)cc1[N+](=O)[O-] | inactive | – |
| CCOP(=S)(OCC)Oc1ccc2c(C)c(Cl)c(=O)oc2c1 | – | 70.7 µM (active) |
| CC1(C(=O)Nc2ccc(O)c(Cl)c2Cl)CCCCC1 | inactive | – |
| CCc1cccc(CC)c1N(COC)C(=O)CCl | inactive | – |
| CC[C@H](C)[C@H]1O[C@]2(C=C[C@@H]1C)C[C@@H]1C[C@@H](C/C=C(\C)[C@@H](O[C@H]3C[C@H](OC)[C@@H](O[C@H]4C[C@H](OC)[C@@H](NC)[C@H](C)O4)[C@H](C)O3)[C@@H](C)/C=C/C=C3\CO[C@@H]4[C@H](O)C(C)=C[C@@H](C(=O)O1)[C@]34O)O2 | – | 5 µM (active) |
| CNC(=O)Oc1cccc2c1OC(C)(C)O2 | inactive | – |
| CCOC(=O)CC(SP(=O)(OC)OC)C(=O)OCC (stereo not given) | – | 10.1 µM (active) |
| CSc1nc(NC(C)C)nc(NC(C)C)n1 | – | 61.6 µM (active) |
| CC(COc1ccc(Oc2ccccc2)cc1)Oc1ccccn1 (stereo not given) | – | 27.9 µM (active) |
| CCOP(=S)(Oc1cnc(C(C)(C)C)nc1)OC(C)C (stereo not given) | – | 16.5 µM (active) |
